In PubChem BioAssay one finds fluorescence slope and NADPH fluorescence slope data, which are given here for 40 molecules.

Values without a mark were called inactive. Calls of active or inactive are those of the source.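 Rule for the calls, unless noted: active = NADPH fluorescence slope more negative than the mean of all samples by about 3 SD, 99.7% confidence; inactive = the rest.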

Voltage-gated potassium channel subunit beta-2 (Rattus norvegicus), sequence (P62483 whole entry, looked up): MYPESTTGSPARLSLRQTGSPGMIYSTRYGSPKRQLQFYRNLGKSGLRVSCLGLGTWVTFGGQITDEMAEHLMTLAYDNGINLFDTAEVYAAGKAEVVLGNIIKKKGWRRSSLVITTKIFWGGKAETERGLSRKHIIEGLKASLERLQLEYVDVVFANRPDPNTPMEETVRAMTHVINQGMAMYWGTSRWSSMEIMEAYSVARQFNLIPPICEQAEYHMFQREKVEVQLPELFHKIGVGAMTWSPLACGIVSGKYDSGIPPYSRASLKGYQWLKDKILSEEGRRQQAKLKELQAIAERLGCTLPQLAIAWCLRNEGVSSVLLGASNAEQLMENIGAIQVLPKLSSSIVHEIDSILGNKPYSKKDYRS

One assay concerns the target Voltage-gated potassium channel subunit beta-2 (Rattus norvegicus) (UniProt P62483). As to the kind of experiment: KvBeta enzyme negative modulators, primary screen, biochemical, NADPH fluorescence (AID 622;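 active = fluorescence slope higher than the sample average by over 3 SD, cut at about -0.22 in these data, passing the limit was not always enough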;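 note: slope of raw intensity against log time taken from 70 to 1610 s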). To be noted: recombinant KvBeta, 4-cyanobenzaldehyde reduction, at 10 µM, stronger effect = higher value.
On to `COc1ccccc1CCNC(=O)C1CCCO1` (stereo not given), for which the fluorescence slope was -0.401.

On to `CSc1ccccc1NC(=O)C1CCCO1` (stereo not given), for which the fluorescence slope was -0.429.

`Cn1c(=O)cc(OCCCC(=O)N2CCCCC2)c2ccccc21`: the fluorescence slope is -0.578.

With `CCCc1[nH]nc2c1C(c1cn[nH]c1-c1ccc(F)cc1)C(C#N)=C(N)O2` (stereo not given), the fluorescence slope is -0.38.

`CN1C(=S)SC(C)(NO)C1(C)C` (stereo not given): the fluorescence slope was -0.479.

As for `O=C(NCc1ccc2c(c1)OCO2)C1CCC(CNc2c(N3CCCCC3)c(=O)c2=O)CC1` (stereo not given), the fluorescence slope was -0.595.

Turning to `CC(C)(CO)NC(=O)CCCOc1ccc(Cl)cc1Cl`, the fluorescence slope was -0.431.

Turning to `CN(C(=O)C1CCOC1)c1nnc(-c2cccnc2)s1` (stereo not given), the fluorescence slope is -0.502.

For the molecule `COc1ccc(OC)c2[nH]c(=O)c(CCNC(=O)CC(C)C)cc12`, the fluorescence slope was -0.508.

On to `COc1ccc(S(=O)(=O)N2CCCC2C(=O)Nc2ccc(O)cc2)cc1` (stereo not given), for which the fluorescence slope is -0.535.

As for `CCN(CC)Cc1nc2c(c(=O)[nH]1)C1(CCCCC1)Cc1ccccc1-2`, the fluorescence slope was -0.589.

`COc1ccc(NC(=O)C2CCCCN2S(=O)(=O)c2ccc(F)cc2)cc1` (stereo not given): the fluorescence slope was -0.584.

For `CCOC(=O)c1c(NC(=O)c2cccs2)sc2c1CCN(C(=O)OCC)C2`, the fluorescence slope was -0.192 (active).

In the case of `Cc1c(NC(=O)c2ccc(COc3ccc4ccccc4c3)o2)c(=O)n(-c2ccccc2)n1C`, the fluorescence slope is -0.598.

With `CCOc1ccccc1N(C(=O)c1ccco1)C(C(=O)NC1CCCC1)c1cccnc1` (stereo not given), the fluorescence slope is -0.563.

As to `CCn1cc(C(=O)NCc2ccccc2OC)c(=O)c2cc(S(=O)(=O)N(C)C)ccc21`, the fluorescence slope is -0.425.

In the case of `CC1CCCN(C(=O)CN2CCN(C(=O)c3ccco3)CC2)C1` (stereo not given), the fluorescence slope was -0.596.

For `N#Cc1nc(COc2ccccc2Cl)oc1N1CCCCCC1`, the fluorescence slope is -0.431.

Consider `Cc1nc2sc(C(c3cccc(F)c3)N3CCC(C)CC3)c(O)n2n1` (stereo not given), for which the fluorescence slope is -0.524.

For `CC1CCCN(c2ccc(C(=O)NCc3cccs3)cn2)C1` (stereo not given), the fluorescence slope is -0.614.

`O=C(C1CCC(CNS(=O)(=O)c2cccc3cccnc23)CC1)N1CCCC1` (stereo not given): the fluorescence slope is -0.549.

For the molecule `O=C1c2ccccc2C(Nc2ccc3c(c2)OCO3)N1Cc1ccc2c(c1)OCO2` (stereo not given), the fluorescence slope is -0.398.

Consider `NC(=O)C1CCN(C(=O)c2cc3n(n2)C(C(F)(F)F)CC(c2ccco2)N3)CC1` (stereo not given), for which the fluorescence slope is -0.543.

As to `O=C(Cn1ncc2c1-c1ccccc1OC2)Nc1ccc(Cl)cn1`, the fluorescence slope was -0.573.

As to `O=C(NC1CCCCC1)C(c1ccc(Cl)cc1)N(C(=O)c1cnccn1)c1ccc2c(c1)OCO2` (stereo not given), the fluorescence slope was -0.392.

For `COc1ccc(NC(=O)c2cnc3n(c2=O)CCS3)cc1OC`, the fluorescence slope was -0.515.

Turning to `COc1ccccc1N1CCN(C(=O)CSc2nc3ncnc(N)c3[nH]2)CC1`, the fluorescence slope is -0.52.

On to `CC(C)(C)c1nc(CN2CCOCC2)ccc1O`, for which the fluorescence slope was -0.401.

In the case of `Cc1ccccc1C(=O)NC1CCN(Cc2nnnn2Cc2ccccc2)CC1`, the fluorescence slope is -0.585.

For `COCCn1c(C)c(C(=O)O)sc1=S`, the fluorescence slope is -0.416.

Regarding `Cc1sc2nc(SCC(=O)N3CCN(CCO)CC3)n(-c3ccccc3)c(=O)c2c1C`, the fluorescence slope is -0.456.

For `O=C(c1ccco1)N1CCN(c2nc(C(F)(F)F)nc3c2nnn3Cc2ccccc2)CC1`, the fluorescence slope is -0.484.

With `Cc1ccccc1CN1CCN(C(=O)c2cccc(F)c2)CC1`, the fluorescence slope was -0.411.

Turning to `CCOC(=O)c1c(COC(=O)c2ccco2)nc2ccccc2[n+]1[O-]`, the fluorescence slope is -0.392.

For `COC(=O)CCCCC(=O)C1C(=O)CC(C)(C)C(C(=O)OC)C1=O` (stereo not given), the fluorescence slope was -0.49.

In the case of `COCCn1c(CN2CCN(c3ccccc3F)CC2)nc2c1c(=O)n(C)c(=O)n2C`, the fluorescence slope was -0.61.

Take `CC(C)(C#N)Nn1cnnc1`: the fluorescence slope is -0.237.

Take `CCC(C)(C(=O)NC1CCCC1)N(Cc1cccs1)C(=O)Cc1cccs1` (stereo not given): the fluorescence slope was -0.473.

Turning to `COc1cccc(CN=CC2=C(O)CC(C)(C)CC2=O)c1OC`, the fluorescence slope is -0.468.

Take `Cc1[nH]c2c(C)cccc2c(=O)c1Br`: the fluorescence slope was -0.584.

The target is the same in a further assay. As to the kind of experiment: KvBeta positive modulators, primary screen, biochemical, NADPH fluorescence (AID 623).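 Note: fluorescence intensity change per second fitted from 20 to 320 s.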 The note with it: Recombinant KvBeta, NADPH fluorescence decrease slope, 10 min; at 10 µM; stronger effect = lower value.
With `COc1ccccc1CCNC(=O)C1CCCO1` (stereo not given), the NADPH fluorescence slope was -1.9e-05.

As to `CSc1ccccc1NC(=O)C1CCCO1` (stereo not given), the NADPH fluorescence slope is 0.000108.

Take `Cn1c(=O)cc(OCCCC(=O)N2CCCCC2)c2ccccc21`: the NADPH fluorescence slope is 1.8e-05.

`CCCc1[nH]nc2c1C(c1cn[nH]c1-c1ccc(F)cc1)C(C#N)=C(N)O2` (stereo not given): the NADPH fluorescence slope is -0.000105.

`CN1C(=S)SC(C)(NO)C1(C)C` (stereo not given): the NADPH fluorescence slope was -0.000139 (active).

For the molecule `O=C(NCc1ccc2c(c1)OCO2)C1CCC(CNc2c(N3CCCCC3)c(=O)c2=O)CC1` (stereo not given), the NADPH fluorescence slope is -4.4e-05.

In the case of `CC(C)(CO)NC(=O)CCCOc1ccc(Cl)cc1Cl`, the NADPH fluorescence slope was -2.6e-05.

With `CN(C(=O)C1CCOC1)c1nnc(-c2cccnc2)s1` (stereo not given), the NADPH fluorescence slope was -1.1e-05.

Turning to `COc1ccc(OC)c2[nH]c(=O)c(CCNC(=O)CC(C)C)cc12`, the NADPH fluorescence slope was -4.7e-05.

As to `COc1ccc(S(=O)(=O)N2CCCC2C(=O)Nc2ccc(O)cc2)cc1` (stereo not given), the NADPH fluorescence slope is -2e-05.

Consider `CCN(CC)Cc1nc2c(c(=O)[nH]1)C1(CCCCC1)Cc1ccccc1-2`, for which the NADPH fluorescence slope was -5.5e-05.

With `COc1ccc(NC(=O)C2CCCCN2S(=O)(=O)c2ccc(F)cc2)cc1` (stereo not given), the NADPH fluorescence slope is -2.4e-05.

Regarding `CCOC(=O)c1c(NC(=O)c2cccs2)sc2c1CCN(C(=O)OCC)C2`, the NADPH fluorescence slope was -6.6e-05.

In the case of `Cc1c(NC(=O)c2ccc(COc3ccc4ccccc4c3)o2)c(=O)n(-c2ccccc2)n1C`, the NADPH fluorescence slope is -2.6e-05.

For the molecule `CCOc1ccccc1N(C(=O)c1ccco1)C(C(=O)NC1CCCC1)c1cccnc1` (stereo not given), the NADPH fluorescence slope was 2.3e-05.

In the case of `CCn1cc(C(=O)NCc2ccccc2OC)c(=O)c2cc(S(=O)(=O)N(C)C)ccc21`, the NADPH fluorescence slope was -4e-05.

In the case of `CC1CCCN(C(=O)CN2CCN(C(=O)c3ccco3)CC2)C1` (stereo not given), the NADPH fluorescence slope was -6.2e-05.

For `N#Cc1nc(COc2ccccc2Cl)oc1N1CCCCCC1`, the NADPH fluorescence slope is -5e-05.

Regarding `Cc1nc2sc(C(c3cccc(F)c3)N3CCC(C)CC3)c(O)n2n1` (stereo not given), the NADPH fluorescence slope is -7.2e-05.

As for `CC1CCCN(c2ccc(C(=O)NCc3cccs3)cn2)C1` (stereo not given), the NADPH fluorescence slope was -6.9e-06.

Take `O=C(C1CCC(CNS(=O)(=O)c2cccc3cccnc23)CC1)N1CCCC1` (stereo not given): the NADPH fluorescence slope was -1.6e-05.

Take `O=C1c2ccccc2C(Nc2ccc3c(c2)OCO3)N1Cc1ccc2c(c1)OCO2` (stereo not given): the NADPH fluorescence slope is -2.6e-05.

Regarding `NC(=O)C1CCN(C(=O)c2cc3n(n2)C(C(F)(F)F)CC(c2ccco2)N3)CC1` (stereo not given), the NADPH fluorescence slope is 1.2e-05.

Consider `O=C(Cn1ncc2c1-c1ccccc1OC2)Nc1ccc(Cl)cn1`, for which the NADPH fluorescence slope was -3.2e-05.

As to `O=C(NC1CCCCC1)C(c1ccc(Cl)cc1)N(C(=O)c1cnccn1)c1ccc2c(c1)OCO2` (stereo not given), the NADPH fluorescence slope is -3.7e-05.

Take `COc1ccc(NC(=O)c2cnc3n(c2=O)CCS3)cc1OC`: the NADPH fluorescence slope is -3.9e-05.

As to `COc1ccccc1N1CCN(C(=O)CSc2nc3ncnc(N)c3[nH]2)CC1`, the NADPH fluorescence slope was 7.1e-06.

Take `CC(C)(C)c1nc(CN2CCOCC2)ccc1O`: the NADPH fluorescence slope is -4.4e-05.

As for `Cc1ccccc1C(=O)NC1CCN(Cc2nnnn2Cc2ccccc2)CC1`, the NADPH fluorescence slope is -4.3e-05.

As to `COCCn1c(C)c(C(=O)O)sc1=S`, the NADPH fluorescence slope is 5e-06.

Turning to `Cc1sc2nc(SCC(=O)N3CCN(CCO)CC3)n(-c3ccccc3)c(=O)c2c1C`, the NADPH fluorescence slope was -4.5e-05.

On to `O=C(c1ccco1)N1CCN(c2nc(C(F)(F)F)nc3c2nnn3Cc2ccccc2)CC1`, for which the NADPH fluorescence slope is -5.9e-05.

In the case of `Cc1ccccc1CN1CCN(C(=O)c2cccc(F)c2)CC1`, the NADPH fluorescence slope is -1.4e-05.

Take `CCOC(=O)c1c(COC(=O)c2ccco2)nc2ccccc2[n+]1[O-]`: the NADPH fluorescence slope is -4.6e-05.

On to `COC(=O)CCCCC(=O)C1C(=O)CC(C)(C)C(C(=O)OC)C1=O` (stereo not given), for which the NADPH fluorescence slope is 4.5e-05.

Take `COCCn1c(CN2CCN(c3ccccc3F)CC2)nc2c1c(=O)n(C)c(=O)n2C`: the NADPH fluorescence slope is -2.3e-05.

Take `CC(C)(C#N)Nn1cnnc1`: the NADPH fluorescence slope is -1.3e-05.

On to `CCC(C)(C(=O)NC1CCCC1)N(Cc1cccs1)C(=O)Cc1cccs1` (stereo not given), for which the NADPH fluorescence slope is -0.000168.

`COc1cccc(CN=CC2=C(O)CC(C)(C)CC2=O)c1OC`: the NADPH fluorescence slope is 9.7e-05.

`Cc1[nH]c2c(C)cccc2c(=O)c1Br`: the NADPH fluorescence slope was -7.5e-05.
